Hits are enriched below; roughly 0.69% of the tested compounds scored in any of these assays.
TCR activator: Activators of T cell receptors: qHTS campaign. primary human leukocytes, anti-CD3, IL-2 HTRF, 48 h. Potency, µM (doses to about 9.22 µM), inactives show at the top dose activation of IL-2 secretion, most hits filed as activators. 330,000 tested, under 10 active. AID 504894, 2011; note: % of control where 0% means no effect
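Readout: HTRF IL-2, Eu-cryptate/d2 antibody pair, 320nm excitation, 665nm emission. Stimulus: a-CD3 beads, no co-stimulation. Cells: primary human leukocytes. Exposure: 48 hr with compound.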
A-T KAP1 phos: qHTS Assay for Identifying a Potential Treatment of Ataxia-Telangiectasia. AID 485349, 2010. Potency, µM (highest dose often 57.5 µM), for inactives: at the top dose activation, actives largely listed as activators. F2112 A-T fibroblasts, KAP-1 phosphorylation AlphaLISA; neocarzinostatin DNA damage 30 min before lysis. actives 0.19% (n = 320,000); note: potency is the fitted concentration of half-maximal effect; % of control where 0% means no effect; nearly all actives have a fitted effect of over 45% in size
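ATM-like activity read as KAP-1 phosphorylation via AlphaLISA donor/acceptor antibody pairs after lysis and 6 hr at 25C. Cells were ATM-null patient fibroblasts (F2112, hTERT), dosed 60 min, then exposed to the DSB inducer NCS for 30 min.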
IL-2 act: qHTS of IL-2 Activators; activation, % (series mostly up to about 46 µM); IL-2 activation reporter assay, cell-based qHTS; stimulated with anti-CD3/CD4/CD28 beads; in transgenic mouse T cells; AID 652025, 2013; actives 0.065% (n = 360,000); in the data active = activation above about 50%; inconclusive = mostly about 30% to 49%; note: 0% is about no effect
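Quantitative HTS in unstimulated transgenic mouse T cells, with memory T cells as non-tolerant control and PMA/ionomycin as tolerance-bypass control. Compound pretreatment lasted 60 minutes before 18 h bead stimulation; EGFP/DsRed fluorescence read.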
Tb PFK inh: qHTS Assay to Find Inhibitors of T. brucei phosphofructokinase; ATP-dependent 6-phosphofructokinase (Trypanosoma brucei brucei), O15648; T. brucei PFK, ADP-Glo luminescence; Potency, µM (doses to about 57.5 µM), without a hit: at the highest dose activity, negative = inhibition, hits mostly inhibitors; actives 0.17% (n = 330,000); AID 485367, 2010;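 note: potency is the fitted concentration of half-maximal effect; 0% = uninhibited 1x PFK enzyme wells and -100% = no-enzyme wells; nearly all actives have a fitted effect of over 60% in size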
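Luminescent ADP detection (ADP-Glo, two-step: ATP depletion then ADP-to-ATP conversion for luciferase) reported PFK activity after 45 min room-temperature reaction of 1.25 nM enzyme with 0.5 mM F6P and 0.1 mM ATP at pH 8.0.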
PKM2 activator: qHTS Assay for Activators of Human Muscle isoform 2 Pyruvate Kinase. Pyruvate kinase PKM (Homo sapiens), P14618. purified PKM2, Kinase-Glo ATP luminescence, activation; response scale: 0% is enzyme alone, no compound. Potency, µM (top dose mostly 57.5 µM), for inactives: at the top dose activation, usual class: activators. actives 0.34% (n = 260,000); note: potency is the fitted concentration of half-maximal effect; % is set by controls: 0 for no effect and ±100 for the full control effect; nearly all actives have a fitted effect of over 55% in size
Target sequence (P14618 whole entry, looked up, canonical isoform): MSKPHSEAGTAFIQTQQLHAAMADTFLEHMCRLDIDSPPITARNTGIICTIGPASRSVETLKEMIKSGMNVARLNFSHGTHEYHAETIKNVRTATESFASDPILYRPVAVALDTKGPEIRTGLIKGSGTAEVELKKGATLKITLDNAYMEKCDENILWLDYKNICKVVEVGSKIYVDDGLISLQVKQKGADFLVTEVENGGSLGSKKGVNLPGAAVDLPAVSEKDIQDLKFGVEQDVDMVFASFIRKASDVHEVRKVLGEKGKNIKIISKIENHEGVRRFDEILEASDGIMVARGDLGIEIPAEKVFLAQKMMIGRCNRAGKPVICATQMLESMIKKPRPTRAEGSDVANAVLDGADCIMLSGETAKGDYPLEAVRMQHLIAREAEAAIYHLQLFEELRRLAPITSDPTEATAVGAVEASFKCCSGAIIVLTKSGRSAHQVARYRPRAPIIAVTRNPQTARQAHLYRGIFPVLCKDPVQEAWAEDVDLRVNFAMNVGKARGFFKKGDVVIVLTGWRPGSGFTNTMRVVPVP
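ATP formation by purified human PK-M2, quantified via coupled luciferase luminescence after 1 h at room temperature with 0.1 mM ADP and 0.5 mM PEP final.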
a7 integrin act: qHTS for Activators of Integrin-Mediated Alleviation for Muscular Dystrophy. Potency, µM (doses to about 38.3 µM), for inactives: at the top dose activation, hits mostly activators. actives 0.064% (n = 350,000). AID 624291, 2012. alpha7betagal myoblasts, beta-gal FDG fluorescence, 48 h;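 note: potency is the fitted concentration of half-maximal effect; 100% = response of the positive control SU9516; nearly all actives have a fitted effect of over 60% in size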
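alpha7betagal+/- myoblasts (passage 13, 250/well) treated 48 h at 37C with compounds at 1:260 dilution of DMSO stock. Lysed, then beta-galactosidase activity read as FDG fluorescence (ex 480/em 540) after 30 min, with pre-read for autofluorescence.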
* marks the source's active call; other numbers are inactive results; [ ] = another dose, or the depositor's remark. Unless noted, calls come from the whole dose curve; as a rule, active = well fitted curve in the direction sought with a large enough effect; inconclusive = small, poorly fitted or top-dose-only effect, or another doubt; inactive = no such curve, though single readings can be large; an effect the other way counts as inactive or inconclusive.

What do the screens show for `Cc1cccc(-n2[nH]c(C)c(C=Nc3ccc4[nH]c(=O)[nH]c4c3)c2=O)c1`?
TCR activator: 1%[46.1 µM]; A-T KAP1 phos: 7%; IL-2 act: inconclusive; Tb PFK inh: 1%; PKM2 activator: 0%; a7 integrin act: 15%

What do the screens show for `CCn1c(SCC(=O)N/N=C\c2ccccc2OCC(=O)O)nnc1-c1ccc(Cl)cc1`?
TCR activator: -49%; A-T KAP1 phos: -8%; IL-2 act: -2; Tb PFK inh: -4%; PKM2 activator: 0%; a7 integrin act: 10%

What do the screens show for `C/C=C\C=C\C(=O)N1CC2(CC(c3cccc(NC(=O)COc4ccc(Cl)cc4)c3)=NO2)C[C@H]1C(N)=O` (some centres not stated)?
TCR activator: -1%; A-T KAP1 phos: -16%; IL-2 act: 0; Tb PFK inh: inconclusive; PKM2 activator: 16µM*; a7 integrin act: -1%

Results for Cc1ccc(NS(=O)(=O)c2ccc3c(c2)oc(=O)n3C)cc1C ?
TCR activator: -3%; A-T KAP1 phos: -7%; IL-2 act: -3; Tb PFK inh: -1%; a7 integrin act: -17%

How did O=C(Nc1ccc(C(F)(F)F)cc1Cl)c1ccc(Cn2cc(Br)cn2)o1 do in these assays?
TCR activator: 7%; IL-2 act: 0; PKM2 activator: 28µM*; a7 integrin act: 21%

Results for COc1ccc(-c2sc3cc(OC)c(OC)cc3c2C#CC2(O)CCCCC2)cc1 ?
TCR activator: 6%; A-T KAP1 phos: inconclusive; IL-2 act: -1; Tb PFK inh: -25%; a7 integrin act: 14%

Results for COc1cc(C=C2C(=O)C=CC2=O)ccc1O ?
IL-2 act: -1

What do the screens show for `COc1ccccc1/C=C/CN1CCN(Cc2ccc(C)o2)C(CCO)C1` (configuration not stated)?
TCR activator: 3%; A-T KAP1 phos: 5%; IL-2 act: -1; Tb PFK inh: 1%; PKM2 activator: 3%; a7 integrin act: 28%

How did Cc1ccc(OCC(=O)N2CCN(S(=O)(=O)c3ccc4c(c3)OCCO4)CC2)c(C)c1 do in these assays?
TCR activator: 8%; A-T KAP1 phos: 0%; IL-2 act: 0; Tb PFK inh: 1%; a7 integrin act: 2µM*

What do the screens show for `Nc1c(C(O)(C(F)(F)F)C(F)(F)F)ccc2ccccc12`?
TCR activator: -3%; A-T KAP1 phos: 28µM*; IL-2 act: -1; Tb PFK inh: -8%; PKM2 activator: 2%; a7 integrin act: 17%

How did Cc1cc2c(s1)c1cnn(CC(=O)NCCc3ccccc3)c(=O)c1n2C do in these assays?
TCR activator: 2%; A-T KAP1 phos: 1%; IL-2 act: 0; Tb PFK inh: 1%; PKM2 activator: -4%; a7 integrin act: -12%

What do the screens show for `Clc1ccc(Cn2ncc3c(N4CCCCC4)ncnc32)cc1`?
TCR activator: 28%; A-T KAP1 phos: 11%; IL-2 act: -1; Tb PFK inh: -16%; PKM2 activator: 21%; a7 integrin act: -10%

What do the screens show for `COc1ccc(C2NC(=S)NC3=C2N2CCC3CC2)cc1` (configuration not stated)?
TCR activator: 6%; A-T KAP1 phos: 2.5µM*; IL-2 act: 0; Tb PFK inh: 2%; PKM2 activator: 0%; a7 integrin act: 4%

How did CN1CCN(S(=O)(=O)c2ccc3ccccc3c2)CC1 do in these assays?
TCR activator: 0%; A-T KAP1 phos: 0%; IL-2 act: -2; Tb PFK inh: 0%; PKM2 activator: -6%; a7 integrin act: 27%

How did CCOC(=O)CCCNC(=O)N1CCc2nc(-c3ccccc3)c3c(c2C1)CO[C@@H](C)C3 do in these assays?
PKM2 activator: -1%[11.5 µM]

Screening results from PubChem BioAssay.
